From PubChem BioAssay
Hits are enriched below; roughly 2.9% of the tested compounds scored in any of these assays.
TRPM1 prom inh – inhibitors of MITF-dependent TRPM1 promoter reporter, primary screen, cell-based, SK-MEL-5, single point, luciferase; SK-MEL-5 TRPM1 promoter luciferase, 24 h; inhibition, % at 12.5 µM; 330,000 compounds, 0.83% hits;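 active = mean inhibition across replicates of 60% or more, whatever share of single replicates reaches that level; inconclusive = some that reach 60%, reason not given; inactive = mean inhibition across replicates below 60%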
N-glyco inh – increase of ERlucT glycosylation luciferase signal, primary screen, N-linked glycosylation inhibitor project, D54 ERlucT cells, luminescence, set 2; D54 ERlucT glycosylation luciferase reporter, 24 h; percent of 100 nM tunicamycin response; reporter increase, % at 12.5 µM; 360,000 compounds, 0.23% hits;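 active = mean luciferase reporter signal, scaled so untreated is 0 and the glycosylation-blocking control 100, at or above a set limit in every replicate; inconclusive = mean reaches the limit but not every replicate does; inactive = mean below the limit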;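 note: luciferase carries N-glycosylation sites so blocking glycosylation raises the light; 0% = median of neutral control wells and 100% = median of 100 nM tunicamycin wells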
NSD2 HMT inh – NSD2 histone methyltransferase inhibitors, primary screen, biochemical, AlphaScreen, single concentration, set 2 | Histone-lysine N-methyltransferase NSD2 (Homo sapiens), O96028 | NSD2 peptide methylation, 120 min | inhibition, % at 12.5 µM | 310,000 compounds, 0.54% hits; in the data active = inhibition above about 50%
Target sequence (O96028 whole entry, looked up): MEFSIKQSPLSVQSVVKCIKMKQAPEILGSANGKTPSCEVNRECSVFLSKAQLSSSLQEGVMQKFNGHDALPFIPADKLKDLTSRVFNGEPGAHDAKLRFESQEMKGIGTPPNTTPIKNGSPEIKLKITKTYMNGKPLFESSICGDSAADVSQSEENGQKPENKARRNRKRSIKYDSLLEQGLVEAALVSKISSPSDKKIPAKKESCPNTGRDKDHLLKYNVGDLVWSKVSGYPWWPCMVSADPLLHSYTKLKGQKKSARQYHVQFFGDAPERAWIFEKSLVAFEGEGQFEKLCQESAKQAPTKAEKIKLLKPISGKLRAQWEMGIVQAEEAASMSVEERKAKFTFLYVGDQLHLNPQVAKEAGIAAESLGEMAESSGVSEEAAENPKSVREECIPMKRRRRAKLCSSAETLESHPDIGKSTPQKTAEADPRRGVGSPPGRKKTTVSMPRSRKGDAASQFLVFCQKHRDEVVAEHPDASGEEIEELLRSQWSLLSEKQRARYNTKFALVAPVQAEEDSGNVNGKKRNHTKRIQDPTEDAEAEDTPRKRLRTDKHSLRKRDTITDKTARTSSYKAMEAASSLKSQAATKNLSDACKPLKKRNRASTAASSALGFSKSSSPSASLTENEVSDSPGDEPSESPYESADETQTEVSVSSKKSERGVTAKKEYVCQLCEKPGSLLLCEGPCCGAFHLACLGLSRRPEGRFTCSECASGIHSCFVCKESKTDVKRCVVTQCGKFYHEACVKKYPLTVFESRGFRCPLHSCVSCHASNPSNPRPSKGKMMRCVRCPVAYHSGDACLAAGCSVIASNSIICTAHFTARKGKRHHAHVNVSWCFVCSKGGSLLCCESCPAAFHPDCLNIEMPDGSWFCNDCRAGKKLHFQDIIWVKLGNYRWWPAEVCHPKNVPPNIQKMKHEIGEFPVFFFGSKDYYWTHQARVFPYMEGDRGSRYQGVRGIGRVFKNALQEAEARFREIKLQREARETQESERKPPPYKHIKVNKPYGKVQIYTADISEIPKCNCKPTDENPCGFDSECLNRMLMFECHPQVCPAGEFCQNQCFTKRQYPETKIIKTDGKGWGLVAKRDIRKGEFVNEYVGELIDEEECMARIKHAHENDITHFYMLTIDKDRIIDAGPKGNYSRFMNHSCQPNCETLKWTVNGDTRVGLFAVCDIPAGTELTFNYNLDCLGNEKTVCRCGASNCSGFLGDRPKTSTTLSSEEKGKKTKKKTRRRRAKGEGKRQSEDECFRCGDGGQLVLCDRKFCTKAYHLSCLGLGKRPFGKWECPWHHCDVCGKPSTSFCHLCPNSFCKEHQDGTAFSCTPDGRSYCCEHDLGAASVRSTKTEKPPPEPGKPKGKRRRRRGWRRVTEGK
PfHsp90 set2 – growth inhibition of PfHsp90-expressing yeast, primary screen, antimalarial PfHsp90 inhibitor project, S. cerevisiae, BacTiter-Glo luminescence, single point, set 2 | inhibition, % at 9.4 µM | 310,000 compounds, 0.32% hits | BacTiter-Glo ATP, 48 h; yeast lacking PDR1 and PDR3 efflux regulators;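 active = every replicate shows inhibition above about 80%, whatever the replicate mean, limit read from the data; inconclusive = mean inhibition reaches the set limit but some replicate falls short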;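 note: 0% = DMSO neutral controls and 100% = 20 µM radicicol positive controls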
MITF act – activators of MITF-driven TRPM1 promoter reporter, primary screen, cell-based, SK-MEL-5, luciferase, single point; SK-MEL-5 TRPM1-promoter luciferase, 24 h; % of positive control, neutral wells = 0; activation, % at 12.5 µM; 300,000 compounds, 0.75% hits; AID 588334, 2011;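 active = mean activation of at least 80% with every replicate also reaching 80%; inconclusive = mean reaches 80% but some replicate falls short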;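 note: 0% = neutral control wells and 100% = parthenolide positive control wells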
Wnt act – Wnt/beta-catenin pathway activators, primary screen, cell-based, plate reader, single point; Wnt/beta-catenin reporter cell assay, activator; activation, % at 9.35 µM; 300,000 compounds, 1.2% hits; AID 743398, 2014; in the data active = activation above about 30%, passing the limit was not always enough; inconclusive = no clear call, values can overlap the other calls;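 note: 0% = neutral control wells and 100% = positive control wells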
* marks the source's active call; other numbers are inactive results; ? = inconclusive; nt = no result given.

SMILES	TRPM1 prom inh	N-glyco inh	NSD2 HMT inh	PfHsp90 set2	MITF act	Wnt act
O=C(Cc1ccc2c(c1)OCO2)NN=Cc1ccc([N+](=O)[O-])o1	73*	11	5	nt	-72	-1
COC(=O)[C@]12C[C@H](CC(=O)N3CCC(c4ccccc4)CC3)C(=O)N(Cc3ccccc3)C1=C[C@H](C(C)(C)C)O[C@@H]2C	nt	nt	nt	nt	nt	-13
COc1ccc(-c2cc(C(F)(F)F)nc(N)n2)cc1	-8	-1	-8	-8	4	15
C/C=C(\C)C(=O)OC1[C@H](OC(C)=O)C2(CO)C(CC1(C)C)C1=CCC3C4(C)CCC(O[C@@H]5O[C@H](C(=O)O)[C@@H](O[C@@H]6O[C@H](CO)[C@@H](O)[C@H](O)[C@H]6O)[C@H](O)[C@H]5O[C@H]5O[C@H](CO)[C@@H](O)[C@H](O)[C@H]5O)[C@](C)(CO)C4CCC3(C)[C@]1(C)C[C@H]2O (stereo partly specified)	98*	-14	nt	-13	-97	nt
Cc1ccsc1/C=N/Nc1nc2ccccc2s1	-38	-15	0	-49	39	61*
C=CCN=c1scc(-c2ccco2)n1/N=C/c1ccc(O)c(O)c1O	-26	-1	17	15	39	42*
CC1CCC2(CC1)NC(=O)N(CC(=O)Nc1cccc(S(=O)(=O)N(C)c3ccccc3)c1)C2=O (stereo unspecified)	nt	14	-1	nt	nt	-4
Cc1cnc(NC(=O)C2CC(=O)N(c3cccc(Cl)c3)C2)s1 (stereo unspecified)	-19	?	0	7	19	-11
C[C@H](O)[C@@H]1C(=O)N2CCc3c([nH]c4c(-c5ccccc5)cccc34)[C@@H]2C[C@@H]1N(C)C(=O)NC1CCCCC1	nt	nt	nt	nt	nt	-3
C[C@@H]1[C@H](c2ccccc2)OC(O)([C@H](Cc2ccccc2)NC(=O)OC(C)(C)C)CN1C (stereo partly specified)	nt	nt	1	nt	nt	nt
Cc1ccc(NC(CC(=O)c2ccccc2)C(=O)O)cc1Cl (stereo unspecified)	-72	-12	nt	-11	73	53*
Cc1cccc(-c2nc(C#N)c(NCc3ccco3)o2)c1	-58	2	17	5	nt	32*
COc1ccc(/C=N/NC(=O)c2ccc(COc3ccccc3Cl)o2)c(OC)c1C	9	43*	-5	2	-9	nt
O=C(c1ccc2c3n(nc2c1)-c1ccc(Cl)cc1CO3)N1CCCCC1	-96	-5	nt	-1	103*	?
Cc1cc(/C=C2/C(=O)N(C)C(=S)N2C)ccc1N1CCCC1	-49	-8	16	-9	55	44*
Cc1cccc(-n2ncc3c(N4CC(C)CC(C)C4)ncnc32)c1 (stereo unspecified)	-81	-6	nt	-11	89*	12
O=C(CCCC(=O)c1ccc(F)cc1)c1ccc(F)cc1	-124	-5	-6	10	131*	37*
CC(C)Cn1c(=O)cc(N2CCN(c3cccc(C(F)(F)F)c3)CC2)[nH]c1=O	nt	nt	0	nt	nt	nt
CCOC(=O)c1cnc(SCCc2ccccc2)nc1N	-94	-8	nt	-23	95*	37*
CNC(C)C#Cc1ccc2c(=O)c3ccccc3oc2c1 (stereo unspecified)	-70	8	nt	-5	71	38*
CCn1c(CNC(=O)Cc2ccc(OC)cc2)nnc1SCC(=O)c1ccccc1	-8	-1	0	-6	6	-1
CCC(C(=O)NC(C)(C)C)N(C(=O)Cn1nnc(-c2cccs2)n1)c1cnc2ccccc2c1 (stereo unspecified)	15	-4	0	1	-12	-6
S=C(c1ccc(-c2ccc(Cl)cc2Cl)o1)N1CCCC1	nt	-2	1	nt	nt	33*
Cc1cccc(-n2ncc3c(NCCCO)ncnc32)c1	-65	-5	nt	15	65	40*
COc1ccc(CCNC(=O)CSc2ccc(Br)cc2)cc1OC	-20	0	-2	12	12	-1
SMILES	TRPM1 prom inh	N-glyco inh	NSD2 HMT inh	PfHsp90 set2	MITF act	Wnt act
O=C(Nc1ccccc1)NC1(C(=O)NCc2ccc3c(c2)OCO3)CCCCC1	-2	-2	1	-20	3	0
COc1ccc(C)cc1NC(=O)n1ncc2cc(Cl)ccc21	15	1	15	-14	-14	-1
COc1ccc2c(c1)CCc1c(C(=O)NCC(C)C)noc1-2	-114	-8	-8	16	109*	53*
C=CCC[C@@H](Cc1ccc(F)cc1)C(=O)OC[C@H](Cc1c[nH]c2ccccc12)NC(=O)[C@@H](CC=C)CC(=O)N[C@H](CO)Cc1ccccc1	15	0	nt	36	-16	-8
Cc1cc(/C=C(\C#N)C(=O)Nc2ccccc2F)c(C)[nH]1	-102	-6	1	-7	106*	19
O=C(CN1C(=O)NC2(CCCCC2)C1=O)Nc1ccc2c(c1)OCCCO2	-125	0	-1	-2	130*	44*
O=C(C[C@@H]1C/C=C/CC[C@H](Cc2ccc(F)cc2)C(=O)OC[C@@H](Cc2ccccc2)NC1=O)N[C@H](CO)Cc1ccccc1	91*	126*	nt	-33	-89	-20
C#CCOCCOCCOCCNc1nc(N2CCN(C(=O)CCCCCCCCCCNC(=O)[C@@H](CCSC)n3cc(CCO)nn3)CC2)nc(N2CCN(C(=O)CCCCCCCCCCNC(=O)[C@@H]([C@H](C)O)n3cc(C)nn3)CC2)n1	27	13	nt	-16	-23	-2
COc1ccc(NC(=O)c2ccccc2OCc2c(C)noc2C)cc1OC	-11	2	-1	-3	11	-1
Cc1ccc(CNc2nc(C)cs2)cc1	-144	-5	2	-1	143*	27
O=C(NCC1CC1)c1ccc2c3n(nc2c1)-c1ccc(Cl)cc1CO3	-62	4	nt	-20	59	25
CCCCN(C=O)c1c(CC)nc2ccc(C(=O)N3CCN(S(=O)(=O)CC)CC3)cn12	nt	1	0	nt	nt	-2
Cc1ccc(C(=O)Nc2nc(-c3ccccn3)cs2)o1	5	-6	5	-25	0	0
Cc1c(Br)c([N+](=O)[O-])nn1CC(=O)NCC1CCCO1 (stereo unspecified)	-2	2	-1	3	5	-1
O=C(Nc1ccccc1)c1ccc(F)cc1F	-59	1	nt	-29	63	10
COc1ccc(C)cc1N1CC(C(=O)OCc2nc(N)nc(Nc3ccccc3C)n2)CC1=O (stereo unspecified)	-5	1	-1	nt	10	-1
O=C(NCCc1ccccc1F)c1ccc(Sc2ccccc2Cl)c([N+](=O)[O-])c1	nt	nt	1	nt	nt	nt
C[C@H]1[C@@H](NCc2cccs2)CC[C@@]23CCCN2C(=O)CCC[C@@H]13	nt	nt	4	nt	nt	nt
COc1ccc(N2Cc3cccc(C(=O)O)c3C2=O)cc1	0	2	nt	14	4	nt
Clc1ccc(-c2nnc(N3CCCC3)nn2)cc1	-24	-11	2	8	nt	35*
C=CCNc1nc(-c2ccc(Cl)cc2)cs1	-134	-5	-1	-20	134*	nt
Oc1c(I)cc(Cl)c2cccnc12	19	3	nt	111*	-18	-3
Cc1cc(/C(N)=N/OC(=O)c2cccc(Cl)c2)no1	-42	1	0	-6	nt	38*
CN1CCN(C(=O)/C=C/c2ccc3c(c2)OCO3)CC1	-8	1	nt	-29	5	0
O=C(/C=C/Nc1cccc(F)c1)c1ccco1	-83	-4	-1	6	93*	nt
Nc1ccc2nc3c(=O)n(C4CCCCC4)c(=O)[nH]c3nc2c1	-75	7	-1	-6	79	43*
